We go through 42 compounds from PubChem BioAssay AID651610 (Broad Institute, 2012).

Structures are written as SMILES. Out of some 360,000 compounds screened, about 3,900 (1.1%) were called active.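 How the source made its calls: active means mean replicate inhibition score of at least 50 and every replicate individually at or above 50; inconclusive means only one of the two criteria met; inactive means mean below 50 and not all replicates reaching 50.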 This excerpt belongs to a sample that is enriched for actives.

The assay in a line: blockers of JRFL envelope-mediated fusion – HeLa-JRFL effector, CEM21 target cells, luciferase, primary screen (AID 651610).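 Further: 0% = plate neutral controls and 100% = maraviroc near 300 nM.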 Particulars: HeLa-JRFL Env/CEM21 cell fusion, active compounds read high; at 16.7 µM unless noted.
On to `CC[C@]1(C(=O)OC)[C@H]2C(=O)N(C)C(=O)[C@H]2[C@H]2CN(C)C(=NCc3ccccc3)N21`, for which the inhibition was -17.3% [at 12.3 µM] (inactive). Then `CCOC(=O)C(Cc1ccc(N)cc1)N1C(=O)c2ccccc2C1=O` (stereo not drawn), with 6.82% [at 12.3 µM] (inactive); and `c1ccc(Cc2c(-c3ccco3)nc3c4ccccc4ccn23)cc1`, with 65.9% [at 12.3 µM] (active); and `C[C@H]1CN([C@@H](C)CO)C(=O)c2ccccc2-c2ccccc2CO[C@@H]1CN(C)S(=O)(=O)c1ccc(C(F)(F)F)cc1`, with 22.4% (inactive). As for `NC(=S)NN=Cc1ccc(OC(=O)COc2cc(Cl)c(Cl)cc2Cl)cn1`, the inhibition was 74.3% [at 12.3 µM] (active). On to `CCCCC[C@@H]1C=C(C(=O)OCC)[C@H](c2ccccc2)N1S(=O)(=O)c1ccc(C)cc1`, for which the inhibition was -5.02% [at 12.3 µM] (inactive).

With `C/C=C/c1ccc([C@@H]2[C@@H](CO)N(C(=O)CN(C)C)C23CN(C(=O)C2CCCC2)C3)cc1`, the inhibition is 25.3% (inactive). On to `Cc1cc2nnc(SCC(=O)N3CCN(c4ccccc4)CC3)n2c(N)n1`, for which the inhibition was -38.7% [at 12.3 µM] (inactive). The value for `CCOC(=O)C1=C(CCc2ccccc2)NC(=O)NC1c1ccc2ccccc2c1` (stereo not drawn) was 6.29% [at 12.3 µM] (inactive). For `C[C@@H]1CCCCO[C@@H](CN(C)Cc2ccc(C(F)(F)F)cc2)[C@@H](C)CN([C@H](C)CO)C(=O)c2cc(NC(=O)Nc3ccccc3)ccc2O1`, the inhibition is 9.84% (inactive). The value for `CCCCOCCCNC(=O)C[C@@H]1C[C@@]2(C(=O)OCC)CCCC=C2N(CCC2=CCCCC2)C1=O` was 34.4% [at 12.3 µM] (inactive); that for `CCCCOCCCNC(=O)C[C@@H]1C[C@@]2(C(=O)OC)CCCCC=C2N(CCC2=CCCCC2)C1=O` was 63.6% [at 12.3 µM] (active). Take `CC(C)NC(=O)Nc1ccc2c(c1)C(=O)N([C@H](C)CO)C[C@H](C)[C@@H](CN(C)Cc1ccc(C(F)(F)F)cc1)OCCCC[C@@H](C)O2`: the inhibition was 76.6% [at 12.3 µM] (active). Then `COC(=O)[C@]1(Cc2ccccc2)N[C@H](CN(C)S(=O)(=O)c2ccc(OC(F)(F)F)cc2)[C@@H]2C(=O)N(Cc3ccccc3)C(=O)[C@@H]21`, with 48.1% [at 12.3 µM] (inactive); and `Cc1cccc(N(CC(O)CN(C)C)S(=O)(=O)c2ccccc2)c1` (stereo not drawn), with -28.3% [at 12.3 µM] (inactive); and `O=C1c2cccnc2C(Nc2ccc(S(=O)(=O)N3CCCCCC3)cc2)N1Cc1ccccc1` (stereo not drawn), with 75.5% [at 12.3 µM] (active). The value for `CCCCCCCNC(=O)C1(CC2CC(c3cccc(Br)c3)=NO2)CCN(C(=O)c2cc(OCC)c(OCC)c(OCC)c2)CC1` (stereo not drawn) was 28.1% [at 12.3 µM] (inactive); that for `O=C(C[C@H]1C[C@H]2c3cc(NS(=O)(=O)c4ccc(F)cc4)ccc3O[C@H]2[C@H](CO)O1)NCc1cc(F)ccc1F` was -74.8% [at 12.3 µM] (inactive). As for `c1ccc(CNc2ncnc3[nH]ncc23)cc1`, the inhibition is 27.4% [at 12.3 µM] (inactive).

For the compound `COC(=O)C1=C(C(=O)OC)C2C=C(C(C)C)C1C(=O)C2(C)O` (stereo not drawn), the inhibition was -16.5% [at 12.3 µM] (inactive). Then `CCC(C)N1C(=S)SC(C)(C)C1N(O)C(=O)NC1CCCCC1` (stereo not drawn), with 16.9% [at 12.3 µM] (inactive); and `C/C=C/c1ccc2c(c1)O[C@H](CN(C)C(=O)c1ccc3c(c1)OCO3)[C@@H](C)CN([C@H](C)CO)S2(=O)=O`, with -3.13% (inactive); and `CO[C@H]1CN(C)C(=O)c2cc(NC(=O)c3ccccc3)ccc2OC[C@H](C)NC[C@H]1C`, with -18.7% (inactive).

As for `COc1cccc(S(=O)(=O)Nc2ccc3c(c2)C(=O)N(C)C[C@@H](OC)[C@@H](C)CN[C@@H](C)CO3)c1`, the inhibition is 3.22% (inactive). Then `C[C@@H]1CN([C@@H](C)CO)C(=O)c2cc(NC(=O)Cc3ccccc3)ccc2O[C@@H](C)CCCCO[C@@H]1CN(C)C(=O)Nc1ccccc1`, with 34.3% (inactive). The value for `Cc1noc(C)c1C(=O)N(C)C[C@H]1OCc2ccccc2-c2c(n(C)c3ccccc23)C(=O)N([C@@H](C)CO)C[C@H]1C` was -3.54% (inactive).

For the compound `CCOC(=O)CNC(=O)N(C)[C@H]1C[C@H]2c3[nH]c4c(-c5ccc6c(c5)OCO6)cccc4c3CCN2C(=O)[C@H]1[C@H](C)O`, the inhibition was -112% [at 12.3 µM] (inactive). Then `CCOC(=O)C(C)Oc1cccc2c(=O)n(CC(=O)N3CCc4ccccc43)ccc12` (stereo not drawn), with -10.8% [at 12.3 µM] (inactive); and `O=C(Cc1ccccn1)NCC[C@H]1CC[C@@H](NS(=O)(=O)c2ccc(F)cc2)[C@H](CO)O1`, with -7.4% (inactive). The value for `Cc1noc(C)c1S(=O)(=O)N(C)C[C@@H]1OCCCC[C@@H](C)Oc2ccc(NC(=O)c3ccccc3)cc2C(=O)N([C@H](C)CO)C[C@H]1C` was -129% (inactive). `NCC[C@@H]1CC[C@@H](NC(=O)C2CCCC2)[C@H](CO)O1`: the inhibition was -16.5% (inactive). The value for `COc1ccc(-n2c(C)cc(C(=O)COC(=O)c3cc(OC)c(OC)cc3NC(=O)c3cccs3)c2C)cc1` was -7.79% [at 12.3 µM] (inactive); that for `Cc1cc(C)c(CN2CCN(C(=O)Cn3ccc(NC(=O)OCc4ccccc4)nc3=O)CC2)c(C)c1` was 72.2% [at 12.3 µM] (active). The value for `CCCCCCSc1ccc([C@@H]2[C@H]3C(=O)N(CC)C(=O)[C@H]3[C@]3(C(=O)OC)CCCCN23)cc1` was 8.61% [at 12.3 µM] (inactive); that for `Cc1ccccc1S(=O)(=O)N[C@H]1CC[C@H](CCn2cc(-c3ccc(F)cc3)nn2)O[C@H]1CO` was 4.55% (inactive).

With `Cc1noc(C)c1NC(=O)N(C)C[C@@H]1OCCCC[C@H](C)Oc2ccc(NC(=O)c3ccccc3)cc2C(=O)N([C@@H](C)CO)C[C@@H]1C`, the inhibition is 18.4% (inactive). Then `CN1C(=O)c2cc(NS(=O)(=O)CC(F)(F)F)ccc2OC[C@H]2O[C@@H](CC(=O)NCc3ccc(Cl)c(Cl)c3)CC[C@@H]21`, with -8.14% (inactive); and `C[C@@H]1CN([C@@H](C)CO)C(=O)c2cc(NS(=O)(=O)c3cn(C)cn3)ccc2O[C@@H](C)CCCCO[C@H]1CN(C)S(=O)(=O)c1cn(C)cn1`, with 2.07% (inactive). Then `CNc1nccc(-c2ccc(Cl)cc2)c1C#N`, with 58.1% [at 12.3 µM] (active). Take `COc1cccc(Nc2nc(N)c([N+](=O)[O-])c(NCc3ccco3)n2)c1`: the inhibition is 56.2% [at 12.3 µM] (active). Turning to `CCOc1cc(/C=C(/C#N)c2ccc(Cl)cc2)cc(Cl)c1OCC(=O)O`, the inhibition was 58% [at 12.3 µM] (active). Regarding `O=C1C=C(c2cc(C(F)(F)F)cc(C(F)(F)F)c2)C[C@@H](c2ccc3c(c2)OCO3)C1`, the inhibition was 14.8% [at 12.3 µM] (inactive).
